# An excerpt weighted towards active compounds, which were near 3.8% of everything screened.
# PrP UTR inh – inhibition of PrP 5' UTR reporter expression; cell-based PrP 5' UTR mRNA reporter, plate reader; inhibition, % (no concentration beside the values); 0.35% of 340,000 active; in the data active = inhibition above about 52%; note: 0 = median of the neutral control wells
# Yp Topo-I inh – Yersinia pestis topoisomerase I inhibitors, primary screen, biochemical, cleavage product accumulation, plate reader, single point; activity, % at 10 µM; Y. pestis Topo-I cleavage product accumulation; DNA topoisomerase I (Yersinia pestis CO92); AID 504884, 2011; 0.064% of 360,000 active; in the data active = activity above about 50%, passing the limit was not always enough
# FBA Mtb inh – Mtb FBA enzyme inhibitors, primary screen, biochemical, fluorescence, strain H37Rv; AID 588726, 2011; Fructose-bisphosphate aldolase (Mycobacterium tuberculosis (strain ATCC 25618 / H37Rv)), …; 2.3% of 360,000 active; purified M. tuberculosis FBA, fluorescence read-out; inhibition, % at 1 µM; in the data active = inhibition above about 27%;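 note: 0% = vehicle and 100% = reference inhibitor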
# Target sequence (P9WQA3 whole entry, looked up): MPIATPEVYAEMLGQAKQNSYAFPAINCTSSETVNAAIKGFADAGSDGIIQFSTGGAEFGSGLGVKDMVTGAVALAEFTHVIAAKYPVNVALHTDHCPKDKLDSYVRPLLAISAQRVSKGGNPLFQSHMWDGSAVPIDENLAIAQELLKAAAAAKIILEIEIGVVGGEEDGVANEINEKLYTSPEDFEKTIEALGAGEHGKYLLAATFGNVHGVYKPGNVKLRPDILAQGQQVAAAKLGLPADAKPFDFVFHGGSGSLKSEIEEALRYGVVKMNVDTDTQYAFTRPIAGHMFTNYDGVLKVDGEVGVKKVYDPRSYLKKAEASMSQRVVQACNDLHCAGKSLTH
# PrPC TRFRET – inhibitors of human cell surface prion protein PrPC, primary screen, cell-based, TR-FRET | Major prion protein (Homo sapiens), P04156 | TR-FRET read-out | inhibition, % at 13.8 µM | 0.43% of 370,000 active | AID 720596, 2013; in the data active = inhibition above about 24%; note: 0% = median of the test wells and 100% = reference compound wells
# Mtb hypoxia inh – PubChem AID 1159583 | M. tuberculosis hypoxia-regulated fluorescent reporter, fluorescence | fluorescence inhibition, % (test concentration not listed) | 0.1% of 300,000 active; in the data active = fluorescence inhibition mostly above about 23%, no sharp cut-off; inactive = mostly below about 17%
# GDH-TPI counter – GDH-TPI coupling enzyme inhibitors, primary screen, artefact control for M. tuberculosis FBA inhibitor project, biochemical, absorbance, full deck; AID 588335, 2011; GDH-TPI coupled enzyme counterscreen, NADH absorbance; 1.2% of 360,000 active; inhibition, % at 4.8 µM; in the data active = inhibition above about 30%;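 note: 0% = DMSO wells and 100% = wells lacking the enzyme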
# Numbers without * were called inactive; nt = no result shown; + = active, no number.
SMILES,PrP UTR inh,Yp Topo-I inh,FBA Mtb inh,PrPC TRFRET,Mtb hypoxia inh,GDH-TPI counter
C#CCn1cc(C=NNC(=O)COc2cccc3cccnc23)c2ccccc21,nt,nt,nt,nt,7,nt
O=C1Nc2ccccc2C12Nc1ccccc1-c1nc3ccccc3n12 (stereo not drawn),-15,2,4,-8,nt,7
CSc1ccc(/C=N/NC(=O)c2cccc(O)c2)cc1,-56,-6,2,0,nt,49*
O=C(COc1ccccc1F)NN=C1CCCc2ccccc21,nt,nt,nt,nt,4,nt
CC1OC(OC2C=C3CCC4C(CC[C@]5(C)C(c6ccc(=O)oc6)CC[C@]45O)[C@@]3(C)CC2)C(O)C(O)C1O (stereo partly drawn),nt,nt,nt,nt,0,nt
O=C1CC(c2ccccc2)n2nc(N3C(=O)CCC3=O)nc2N1 (stereo not drawn),-24,1,3,8,nt,9
CC(=O)c1ccc(N2CCN(S(=O)(=O)c3c(C(=O)N4CCCC4)c(C)n(C)c3C)CC2)cc1,-3,9,1,-12,10,40*
COc1ccc2oc(=O)c(C(=O)Oc3ccc(NC(C)=O)cc3)cc2c1,-3,1,31*,0,8,18
Fc1ccc(NN=C/C=C/c2ccccc2)c(F)c1,nt,nt,nt,nt,-4,nt
COCCNc1nc(N)c([N+](=O)[O-])c(NCC2CCCO2)n1 (stereo not drawn),-11,5,-3,-1,8,38*
Clc1ccc2c(NN=Cc3ccccc3Br)ccnc2c1,nt,nt,nt,nt,6,nt
CC(C)(O)C#Cc1ccccc1C(=O)NC(CC(N)=O)C(=O)O (stereo not drawn),-19,0,2,-6,nt,32*
COC(=O)N/N=C\C=C\c1ccc2c(c1)OCO2,-54,-4,3,-5,nt,44*
CN(C)/N=C/c1ccc(P(c2ccc(/C=N/N(C)C)o2)c2ccc(/C=N/N(C)C)o2)o1,-18,41,-6,-9,nt,65*
CCOCCCNC(=S)N1CCCN(c2nc3c(C)c(C)ccc3cc2C#N)CC1,-5,42,13,2,7,-7
COc1ccc(C2=Nn3c(nnc3-c3ccco3)SC2)cc1OC,20,5,-1,-19,10,37*
CC1=CC(=C(C#N)C#N)C=C(C)N1CCN1CCNCC1,-9,-9,-2,4,-4,31*
COC(=O)c1ccc(/C=C2\CCn3c2nc2cc(C(=O)O)ccc2c3=O)cc1,-11,5,12,nt,9,14
O=C(O)COc1ccc(/C=N/NC(=O)/C(=C/C=C/c2ccccc2)NC(=O)c2ccccc2)cc1,-49,2,3,-11,nt,55*
CCc1cc(N2CCOCC2)cc2c1[nH]c1ccccc12,-21,-12,96*,-3,5,-2
COc1cc(NC(=O)COC(=O)CNC(=O)C23CC4CC(CC(C4)C2)C3)cc(OC)c1,-15,17,1,3,-5,12
Oc1ccccc1-c1cnc2cccnn12,nt,0,-1,-23,nt,15
O=C1NC(Cc2cn(S(=O)(=O)c3ccc([N+](=O)[O-])cc3)c3ccccc23)C(=O)NC1Cc1ccccc1 (stereo not drawn),nt,nt,nt,nt,6,nt
CN1CCC/C1=C/C=C1\SC(=S)NC1=O,-28,3,-22,-10,41*,0
CC(=O)Nc1sc(N/N=C\c2ccc(O)cc2)nc1-c1cccs1,-41,-9,-1,-2,nt,44*
SMILES,PrP UTR inh,Yp Topo-I inh,FBA Mtb inh,PrPC TRFRET,Mtb hypoxia inh,GDH-TPI counter
C/C(=N\Nc1ccc(Cl)c(C(=O)O)c1)c1cc2ccccc2o1,-28,2,-1,-3,nt,31*
CCOC(=O)C1C2COc3ccccc3C2N2C(=O)N(c3ccc(Cl)cc3)C(=O)[C@]12C (stereo partly drawn),nt,nt,nt,nt,5,nt
CCCCOc1ccc(C(=O)N/C(=C/C=C/c2ccccc2)C(=O)NC)cc1,-12,-1,0,-8,6,33*
O=C1C=C(c2ccc(F)nc2)CC(c2ccc3c(c2)OCO3)C1 (stereo not drawn),nt,nt,nt,nt,6,nt
CCc1ccc2oc(-c3ccc(OC)cc3)cc(=Nc3cccc(C(=O)O)c3)c2c1,-76,22,+,3,2,22
CCOC(=O)N1CCC(Nc2nc3ccccc3nc2NS(=O)(=O)c2ccc(Cl)cc2)CC1,-41,13,5,1,1,42*
O=C(Nc1nc2c(s1)CCCC2=O)c1cnccn1,-51,-1,2,-6,7,32*
OCCCN=c1cc(-c2ccccc2)oc2ccc(Cl)cc12,-43,-17,0,-34,nt,49*
Cc1cc(-c2ccccc2)n2ncc(-c3ccccc3)c2n1,-24,14,0,-9,2,1

# Assay outcomes from PubChem BioAssay.
